# Source: PubChem (Broad Institute)
# DUX4 txn inh – inhibitors of DUX4-driven ZSCAN4 reporter expression, primary screen, 293T cells, Gaussia and Italica luciferase. 293T-iDUX4 ZSCAN4-Gaussia luciferase reporter, 24 h; active compounds read low. activity change, negative = inhibition, % (concentration not given with the values). hit rate 0.8% among 37,000;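 active = mean inhibition of at least 10% in the main channel, exceeding the control channel by a set limit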;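 note: 0% = median of neutral control wells and -100% = median of positive control wells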
# * marks the source's active call; other numbers are inactive results; ! = a repeat was not active. Many of the other results were omitted from the sample, so hits are more common in it than they were.
SMILES,DUX4 txn inh
N#Cc1ccc(-c2ccc([C@H]3[C@H](CO)N4CCCCN(C(=O)Nc5ccc(F)cc5)C[C@@H]34)cc2)cc1,9.7
O=C(C[C@H]1CC[C@H](NC(=O)C2CCOCC2)[C@@H](CO)O1)NCC1CCCCC1,13.9
COc1ccc(C(=O)Nc2ccc3c(c2)C(=O)N(C)C[C@@H](OC)[C@@H](C)CN(C)[C@H](C)CO3)cc1,-0.9
O=C(C[C@H]1C[C@H]2c3cc(NC(=O)Nc4ccc(C(F)(F)F)cc4)ccc3O[C@H]2[C@@H](CO)O1)NCc1ccc(Cl)cc1,-3.8
CCC(=O)Nc1ccc2c(c1)OC[C@H](C)N(C(=O)c1ccncc1)C[C@@H](C)[C@@H](OC)CN(C)C2=O,-0.1
CO[C@H](CN(C)C(=O)c1ccccc1F)[C@@H](C)CN([C@H](C)CO)S(=O)(=O)c1ccc(Cl)cc1,-2.0
COc1ccc(-c2ccc(C3[C@@H]4CN(S(=O)(=O)c5ccccc5C)C[C@H]3N4)cc2)cc1 (stereo partly drawn),-42.4*!
O=S(=O)(c1ccc(F)cc1)N1CCCCN2[C@H](C1)[C@@H](c1ccc(C#CC3CC3)cc1)[C@@H]2CO,-1.8
CN(C)C(=O)c1cccc(-c2ccc3c(c2)[C@H]2[C@H](CCN2C(=O)Cc2ccccn2)[C@H](CO)N3C)c1,19.4
O=C(C[C@@H]1CC[C@H]2[C@@H](COC[C@@H](O)CN2Cc2cccc(C(F)(F)F)c2)O1)NCCc1ccccc1,-9.5
CCS(=O)(=O)N1CCCCN2[C@H](CO)[C@H](c3ccc(-c4ccccc4C)cc3)[C@H]2C1,-4.6
COc1ccccc1CN1CC2(C1)[C@@H](c1ccccc1)[C@@H](CO)N2Cc1ccccc1,-54.8*
COc1ccc2c3c(n(C)c2c1)[C@H](CO)N(C(=O)C1CC1)CC31CN(C(=O)C2CCOCC2)C1,13.5
C/C=C/c1ccc([C@H]2[C@@H](CO)N3CCCCN(C(=O)Nc4ccc(OC)cc4)C[C@H]23)cc1,-9.2
O=C(Cc1ccncc1)N1C[C@@H]2N[C@H](C1)C2c1ccc(-c2ccccc2)cc1 (stereo partly drawn),-3.0
Cc1ccccc1-c1ccc([C@@H]2[C@@H](CO)N3C(=O)CN(S(C)(=O)=O)C[C@@H]23)cc1,7.0
O=C(C[C@H]1CC[C@@H]2[C@H](COC[C@H](O)CN2S(=O)(=O)c2cccc(Cl)c2)O1)N1CCOCC1,-1.8
c1ccc(-c2ccc(C3[C@H]4CNC[C@@H]3N4Cc3nccs3)cc2)cc1 (stereo partly drawn),8.5
C[C@H]1CN([C@@H](C)CO)C(=O)c2c(c3ccccc3n2C)-c2ccccc2CO[C@@H]1CN(C)Cc1cccc(C(=O)O)c1,3.2
CN1c2ccc(-c3cccc(F)c3)cc2[C@@H]2[C@@H](CCN2C(=O)C2CCC2)[C@H]1CO,-35.4*
O=C(C[C@@H]1C[C@@H]2c3cc(NS(=O)(=O)c4ccc(F)cc4)ccc3O[C@@H]2[C@H](CO)O1)NCc1cccnc1,8.5
O=C(C[C@H]1C[C@@H]2c3cc(NS(=O)(=O)c4ccccc4)ccc3O[C@@H]2[C@@H](CO)O1)N1CCOCC1,1.1
COc1ccccc1CN1[C@H](CO)[C@@H](c2ccccc2)C12CN(C(C)=O)C2,3.8
COCC#Cc1cnc2c(c1)C(=O)N([C@H](C)CO)C[C@@H](C)[C@@H](CN(C)Cc1ccc(-c3ccccc3)cc1)O2,3.1
C[C@H](CO)N1C[C@H](C)[C@H](CN(C)Cc2ccccc2C(F)(F)F)OCc2cn(nn2)CCCC1=O,1.5
SMILES,DUX4 txn inh
O=C(c1ccccc1)N1CC[C@H]2[C@H](CO)Nc3ccc(C#Cc4cccc(F)c4)cc3[C@H]21,1.1
O=C(C1CC1)N1CCCCN2[C@H](C1)[C@@H](c1ccc(C#CC3CCCC3)cc1)[C@@H]2CO,-24.5*
CN(C)CC(=O)Nc1ccc2c(c1)[C@@H]1C[C@H](CC(=O)NCc3ccc(-c4ccccc4)cc3)O[C@H](CO)[C@@H]1O2,-6.6
C[C@@H]1CCCCO[C@H](CN(C)C(=O)Nc2cccc3ccccc23)[C@@H](C)CN([C@@H](C)CO)C(=O)c2cc(NS(=O)(=O)c3cn(C)cn3)ccc2O1,0.1
C[C@H](O)C#Cc1ccc([C@@H]2[C@H](CO)N3CCCCN(S(=O)(=O)c4ccccc4)C[C@@H]23)cc1,0.5
O=C(C1CC1)N1CCCCN2[C@H](CO)[C@H](c3ccc(C#CC4CCCC4)cc3)[C@H]2C1,-0.6
O=C(c1cnccn1)N1C[C@@H]2N[C@H](C1)C2c1ccc(/C=C/c2ccccc2)cc1 (stereo partly drawn),-5.4
C[C@H](NC(=O)C[C@H]1CC[C@@H]2[C@H](COC[C@@H](O)CN2C)O1)c1ccccc1,14.2
Fc1ccccc1-c1ccc(C2[C@@H]3CN(Cc4ccccn4)C[C@H]2N3)cc1 (stereo partly drawn),-22.2*!
CC(=O)N1CCCCN2[C@@H](CO)[C@H](c3ccc(C#Cc4ccccc4F)cc3)[C@@H]2C1,-9.9
C[C@H]1CN([C@@H](C)CO)C(=O)c2c(c3ccccc3n2C)-c2ccccc2CO[C@H]1CN(C)Cc1ccc(O)cc1,5.3
Cc1ccccc1-c1ccc([C@@H]2[C@@H](CO)N3CCCCN(C(=O)NC4CCCC4)C[C@H]23)cc1,-8.6
